Data reported in PubChem BioAssay AID652053 (Broad Institute, 2013).
Hit rate of the full screen: of about 1,300 compounds, about 930 (72%) were called active.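 The calls were made as follows: active = fitted curve reaches 40% activation signal increase at or below the top valid tested concentration in every replicate test; inconclusive = replicate tests disagree in their calls; inactive = all replicate tests inactive, including effects opposite the expected signal rise.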 The set was probably picked from earlier hits. Not all results are given here. Potency and affinity values are given separately.

Assay: miR-122 inhibitors in Huh7 reporter cells, dose response, cell-based, Huh7 psiCHECK-miR122, Renilla luciferase, cherry-pick (AID 652053)
Conditions: 48 h; series mostly up to 35 µM

outcome, inactive:
C[C@@H]1CN([C@H](C)CO)C(=O)Cc2cc(NC(=O)Nc3cccc4ccccc34)ccc2O[C@@H]1CN(C)C(=O)NC1CCCCC1
O=C(NNC(=S)NC1CCCCC1)c1ccc2c(c1)OCO2
Cc1ccc(Cl)cc1NC(=S)N(CCCN1CCOCC1)Cc1ccccn1
COCCn1c(C)cc(C(=O)COC(=O)c2cc3c(s2)CCC3)c1C
O=C(c1ccccc1)c1ccc(-c2ccc(O)cc2)cc1
O=C(OCc1ccccc1Cl)c1ccccc1C(=O)c1ccccc1
COCC(=O)NC[C@H]1[C@H](c2ccccc2)[C@@H](CO)N1C(=O)c1ccccc1
CC(=O)Nc1ccc(S(=O)(=O)NCCc2ccc(S(N)(=O)=O)cc2)cc1
C[C@H]1CN([C@@H](C)CO)C(=O)Cc2cc(NC(=O)Nc3cccc4ccccc34)ccc2O[C@@H]1CN(C)C(=O)NC1CCCCC1
COC(=O)c1sccc1NC(=S)Nc1ccc(F)cc1
CCC1(c2ccc(F)cc2)NC(=O)N(CC(=O)Nc2ccc(-c3nc4ccc(C)cc4s3)cc2)C1=O (stereo not drawn)
COc1ccc(CCNC(=O)COC(=O)Cn2cnc3ccccc3c2=O)cc1
Cc1ccc(Nc2nc(C(=O)NCc3ccco3)cs2)cc1
O=c1c2c(nc3nc(SCc4ccccc4)[nH]n13)CCC2
Cc1ccc(CSc2nnc(-c3cccnc3)o2)cc1
CN(C[C@H]1N[C@@H](CO)[C@H]1c1ccc(-c2cccc(F)c2)cc1)S(C)(=O)=O
C[C@H]1CN([C@@H](C)CO)C(=O)c2cccc(NS(=O)(=O)c3ccccc3)c2O[C@H]1CN(C)Cc1ccc(C(=O)Nc2ccccc2N)cc1
C[C@@H]1CN([C@H](C)CO)C(=O)c2cccc(NS(=O)(=O)c3ccccc3)c2O[C@H]1CN(C)Cc1ccc(C(=O)Nc2ccccc2N)cc1
CCCCC(O)(CCCC)C(=O)NN(C(=O)OC)c1ccccc1
COc1ccc(C(=O)N[C@H](C(=O)Nc2nc3ccccc3[nH]2)C(C)C)cc1
CC(=O)N1[C@H](CNC(=O)C2CC2)[C@H](c2ccc(-c3ccccc3)cc2)[C@@H]1CO
O=C(N/N=C/c1cccc(F)c1)c1csc2c1CCCC2
O=C(NC[C@H]1N[C@H](CO)[C@H]1c1ccccc1)c1ccccc1F
CC(C)NC(=O)N1CC[C@@H]2[C@@H](CO)N(C)c3ccc(-c4cccc(F)c4)cc3[C@@H]21
CN1c2ccc(-c3cccc(F)c3)cc2[C@H]2[C@H](CCN2C(=O)C2CC2)[C@H]1CO
CC(C)NC(=O)N1[C@H](CO)[C@@H]2c3ccccc3N(C(=O)c3ccccc3F)C[C@@H]21
C[C@@H]1CN([C@@H](C)CO)C(=O)c2cccc(NC(=O)C3CCOCC3)c2O[C@@H]1CN(C)Cc1ccc2c(c1)OCO2
C[C@@H]1CN([C@H](C)CO)C(=O)c2cccc(NC(=O)C3CCOCC3)c2O[C@H]1CN(C)Cc1ccc2c(c1)OCO2
C[C@@H]1CN([C@@H](C)CO)C(=O)c2cccc(NC(=O)C3CCOCC3)c2O[C@H]1CN(C)Cc1ccc2c(c1)OCO2
C[C@@H]1CN([C@H](C)CO)C(=O)c2cccc(NC(=O)C3CCOCC3)c2O[C@@H]1CN(C)Cc1ccc2c(c1)OCO2
Cc1ccccc1N(C(=O)CCCC(=O)Nc1ccccn1)C(C(=O)NC1CCCC1)c1ccc(O)cc1 (stereo not drawn)
Cc1c(C(=O)Nc2ccccn2)oc2ccccc12
O=C(NCCCN1CCN(Cc2ccccc2)CC1)c1nnc(Cc2c(F)cccc2Cl)o1
COC(=O)c1c(NC(C)=O)sc(Cc2ccccc2)c1C
O=C(Nc1ccccn1)c1cccc(S(=O)(=O)N2CCOCC2)c1
CCC(=O)N1[C@H](CNC(=O)COC)[C@@H](c2ccc(-c3ccccc3)cc2)[C@@H]1CO
Cc1ccc(S(=O)(=O)NCCC(=O)Oc2ccc3ccc(=O)oc3c2)cc1
Cc1ccc2[nH]c(CNC(=O)C3CCCCC3)cc2c1
C[C@@H]1CN([C@@H](C)CO)C(=O)Cc2cc(NC(=O)Nc3cccc4ccccc34)ccc2O[C@H]1CN(C)C(=O)NC1CCCCC1
COc1ccc(/C=N/NC(=O)COc2ccccc2-c2ccccc2)cc1
Cc1ccc(OCC(=O)Nc2cccc3c2CCCC3)cc1C
CCOc1ccc(N2C(=O)Nc3ccccc3C2(O)C(=O)NCc2ccc3c(c2)OCO3)cc1 (stereo not drawn)
Cc1cc(Cl)c(S(=O)(=O)N2CCCCCC2)cc1OCC(=O)NC1CCCCC1
c1ccc(CSc2nnc(-c3cccnc3)o2)cc1
C=CC(C)n1c(Br)nc2c1c(=O)[nH]c(=O)n2C (stereo not drawn)
CS(=O)(=O)N(CC(=O)Nc1cccc(F)c1)c1cccc([N+](=O)[O-])c1
Cc1c(-c2ccccc2)cn2c1-c1ccc(C)n1CC2
O=C(CN1CCOCC1)Nc1cc(Cl)ccc1Cl
CCn1c(CCNC(=O)c2ccc(OC)cc2)nnc1SCC(=O)Nc1ccccc1F
COc1cc(OC)c(-c2nc3cnccc3n2C)cc1OC
CCOC(=O)c1[nH]c2c(c1C)C(=O)CC(c1ccco1)C2 (stereo not drawn)
COC(=O)c1[nH]c2c(c1C)C(=O)CC(c1ccccc1)C2 (stereo not drawn)
CCC(=O)N1[C@H](CO)[C@H](c2ccccc2)[C@@H]1CN(CC)C(=O)c1cccc(F)c1
Cc1ccc(NCc2nnc(SCC(=O)Nc3ccccc3)n2CC2CCCO2)c(C)c1 (stereo not drawn)
CC1CCN(C(=S)c2ccc(O)cc2)CC1
CC1CCN(S(=O)(=O)c2ccc(NC(=O)Cc3cccs3)cc2)CC1
COCC(=O)Nc1ccc2c(c1)[C@@H]1C[C@H](CC(=O)NCc3ccccc3)O[C@H](CO)[C@@H]1O2
O=C(C[C@@H]1C[C@H]2c3cc(NS(=O)(=O)c4ccc(F)cc4)ccc3O[C@H]2[C@H](CO)O1)NCc1ccc(Oc2ccccc2)cc1
C[C@@H]1CN([C@@H](C)CO)C(=O)c2cc(N(C)C)ccc2O[C@@H]1CN(C)C(=O)Nc1ccc(F)cc1
COc1ccc(NC(=O)Nc2ccc3c(c2)CC(=O)N([C@@H](C)CO)C[C@@H](C)[C@H](CN(C)C(=O)NC(C)C)O3)cc1
COc1ccc(NC(=O)Nc2ccc3c(c2)CC(=O)N([C@@H](C)CO)C[C@@H](C)[C@@H](CN(C)C(=O)NC(C)C)O3)cc1
CC(=O)c1cccc(OCC(=O)Nc2ccccc2N2CCOCC2)c1
COCCCn1c(=O)/c(=C\c2ccccc2OC(F)F)s/c1=C(/C#N)C(N)=O
Cc1cc(C)c(C)c(S(=O)(=O)Nc2ccc(OCC(=O)O)cc2)c1C
Cc1cc(O)c(C(C)C)cc1N=Nc1ccccc1C(=O)O
Cc1ccc(C)c(S(=O)(=O)Nc2ccc(O)c3ccccc23)c1
C=CCn1cc(C(=O)N2CCc3ccccc3C2)c(=O)c2cc(S(=O)(=O)N(CC)CC)ccc21
CC(=O)c1cccc(NC(=O)C(C)N2CCc3ccccc3C2)c1 (stereo not drawn)
Cc1ccc(C(=O)Oc2ccc(C(=S)N3CCOCC3)cc2)cc1
Cc1ccc(CN2C(=O)C(C)(C)Oc3ccc(C(=O)N4CCCCC4)cc32)cc1
CCc1cccc(NC(=O)Cc2cn(C)c3ccccc23)c1
CCc1ccc(NC(=O)CN2CCc3ccccc3C2)cc1
Cc1noc(C)c1NC(=O)Nc1ccc2c(c1)CC(=O)N([C@@H](C)CO)C[C@H](C)[C@@H](CN(C)Cc1ccc(Cl)c(Cl)c1)O2
